High-throughput results: PubChem, several laboratories
AMPAR-TARP mod: modulators of GluA2-stargazin AMPA receptor complexes, primary screen, cell-based, membrane potential dye | HEK293 GluA2+stargazin, membrane potential dye (FDSS), glutamate EC50; hits were called plate by plate, in both directions | calls only at 30 µM | Voltage-dependent calcium channel gamma-2 subunit (Mus musculus) + Glutamate receptor 2 … | AID 1259245, 2017 | 40,000 compounds, 3.5% hits;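 active means any of four per-well response measures lying three or more SD from its plate-wide compound average, in either direction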
GIRK2 act: activators of NPY4-receptor-primed GIRK2 channels, summary, cell-based, HEK293, thallium flux | G protein-activated inward rectifier potassium channel 2 (Homo sapiens), P48051 | HEK293 GIRK2/NPY4 cells, thallium flux fluorescence | activation (% efficacy), % for hits at 37.5 µM | 34,000 tested, under 10 active;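 active means primary screen hit, no activity in plain HEK293 cells, and in GIRK2-only cells above 5% efficacy rising with concentration; inactive means the rest, including fluorescent compounds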;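 further: efficacy is normalized control-subtracted fluorescence 15 s after thallium addition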
Calls only; n = inactive; x = no result given; + = active, no number; ! = not active in a repeat. This is one part of a sample in which hits are shown more often than they occur.

SMILES	AMPAR-TARP mod	GIRK2 act
CCn1c(CO)cnc1SCc1cc(C)ccc1C	n	x
O=C(NCCN1CCOCC1)C(=O)Nc1ccc(N2CCCCS2(=O)=O)cc1	n	x
O=C(C1CC1)N1CCc2ccc(NS(=O)(=O)c3ccc4c(c3)OCCO4)cc21	n	n
COc1cc(C(=O)Nc2cc3c4c(c2)CC(=O)N4CCC3)cc(OC)c1OC	n	n
CC(C)NC(=O)c1ccc(Cn2c(SCC#N)nc3ccccc3c2=O)cc1	n	n
COc1ccc(-c2ccc(=O)n(CCNS(=O)(=O)c3ccc4c(c3)CCCC4)n2)cc1	n	x
COc1ccc(CCC(=O)N(Cc2ccccn2)Cc2ccco2)cc1	n	n
CCOCCn1c(-n2nc(C)cc2C)nc2c1c(=O)n(Cc1ccc(F)cc1)c(=O)n2C	n	n
COc1ccc(C2(CNC(=O)c3ccc(Cl)c(Cl)c3)CCOCC2)cc1	+	x
CCOC(=O)Cc1csc(NC(=O)c2ncccn2)n1	n	n
CC(C)n1nccc1-c1nnc(NC(=O)c2ccc(Cl)cc2Cl)o1	n	n
COc1ccc(OCCCN2C(=O)C3(OCCCO3)c3cccc(C)c32)cc1	+!	n
CCOc1ccccc1-c1nc(COC(=O)c2nnn(-c3ccc(Cl)cc3)c2C)c(C)o1	+	x
COc1ccc(-c2ccc(N3CCC(C(=O)NCCc4c[nH]c5ccccc45)CC3)nn2)cc1	+	n
Cc1ccc(NC(=O)c2cc(-c3cccs3)nc3c2c(C)nn3C2CCS(=O)(=O)C2)cc1 (stereo not drawn)	+	n
CN1CCOc2ccc(NS(=O)(=O)c3ccccc3)cc2C1=O	+	x
O=C(CC1CCCC1)Nc1cc(-c2ccco2)nn1-c1nc2c(c(=O)[nH]1)CCC2	n	n
COc1ccc(C(=O)Nc2nnc(-c3ccccc3OC)o2)cc1	n	x
COc1ccc(-n2c(COc3ccc4c(c3)OCO4)nnc2SCC(=O)c2ccccc2)cc1	n	x
COc1ccc(OC)c(S(=O)(=O)Nc2ccc3c(c2)N(S(=O)(=O)c2cccs2)CCC3)c1	+	n
CC(C)Sc1cccc(C(=O)Nc2nnc(-c3cccs3)o2)c1	n	x
COc1ccc(CCS(=O)(=O)Nc2ccc3c(c2)N(C(=O)C(C)(C)C)CC3)cc1	+	n
COc1cn(CC(=O)Nc2ccc(NC(C)=O)cc2)c(CSc2ccccc2)cc1=O	n	n
COc1cccc(C(=O)NCC(O)(c2cccs2)C2CC2)c1OC (stereo not drawn)	n	n
COc1ccc(CNC(=O)Cn2nc3c(c2NC(=O)c2ccc(C)c(C)c2)CSC3)cc1	n	n
SMILES	AMPAR-TARP mod	GIRK2 act
COc1ccc(C)cc1NC(=O)c1cc2c(=O)n3cc(C)ccc3nc2n1Cc1ccccc1	+	n
Cc1ccc2cccc(Oc3ncnc4scc(-c5ccccc5)c34)c2n1	n	x
COCCn1c(N)c(S(=O)(=O)c2cccc(Cl)c2)c2nc3ccccc3nc21	+	n
COC(=O)N1CCC(CNC(=O)CCc2ccccc2)CC1	+	n
COc1ccc(S(=O)(=O)N2CCCCC2CC(=O)NCCc2ccc(Cl)cc2)cc1 (stereo not drawn)	n	x
CN(C)CCCNC(=O)C(=O)Nc1ccc2c(c1)OCCO2	n	n
CC(C)(C)OC(=O)N1CCN(c2ccc(N)c3cnccc23)CC1	n	n
Cc1cc(-c2nnc(NC(=O)c3ccc(Cl)cc3)o2)nn1C	+	n
COc1ccc2ncc3c(-c4ccccc4)c(C(=O)NCCN4CCOCC4)sc3c2c1	n	n
COC(CNC(=O)C(=O)Nc1c2c(nn1C(C)(C)C)CSC2)OC	n	n
CCN1C(=O)N(c2cc(C)ccc2C)C2CS(=O)(=O)CC21 (stereo not drawn)	n	n
O=C(/C=C/c1cccs1)NCC1CCN(Cc2ccsc2)CC1	+	n
COc1cccc(COc2coc(C(=O)Nc3nc4ccc(Cl)cc4s3)cc2=O)c1	n	n
CCOC(=O)C1CCN(C(=O)Cc2csc(Nc3cccc(C(F)(F)F)c3)n2)CC1	+	n
COCC(C)(O)CNC(=O)c1cc(OC)cc(OC)c1 (stereo not drawn)	n	n
Cc1ccc(-n2ccnc2N2CCN(C(=O)c3ccc4ccccc4c3)CC2)cc1	n	n
O=C(Nc1nnc(Cc2cccs2)o1)c1ccc(S(=O)(=O)N2CCOCC2)cc1	n	n
COc1ccc(S(=O)(=O)CCC(=O)Nc2nc3cc(OC)c(OC)cc3s2)cc1	n	n
O=C(CN(Cc1ccc(Cl)cc1)S(=O)(=O)c1cccnc1)NCCc1ccccc1	n	n
CCOc1ccc(-c2noc(-c3ccc(CS(=O)(=O)c4ccccc4)o3)n2)cc1OC	n	n
COc1cc(CN2CCC(COCc3ccccc3)CC2)cc(OC)c1	+	n
